# Legend:
# [1] = target: T1, Serine/threonine-protein kinase TBK1 (Homo sapiens) (UniProt Q9UHD2); settings: at 10 µM
# T1 sequence (whole entry): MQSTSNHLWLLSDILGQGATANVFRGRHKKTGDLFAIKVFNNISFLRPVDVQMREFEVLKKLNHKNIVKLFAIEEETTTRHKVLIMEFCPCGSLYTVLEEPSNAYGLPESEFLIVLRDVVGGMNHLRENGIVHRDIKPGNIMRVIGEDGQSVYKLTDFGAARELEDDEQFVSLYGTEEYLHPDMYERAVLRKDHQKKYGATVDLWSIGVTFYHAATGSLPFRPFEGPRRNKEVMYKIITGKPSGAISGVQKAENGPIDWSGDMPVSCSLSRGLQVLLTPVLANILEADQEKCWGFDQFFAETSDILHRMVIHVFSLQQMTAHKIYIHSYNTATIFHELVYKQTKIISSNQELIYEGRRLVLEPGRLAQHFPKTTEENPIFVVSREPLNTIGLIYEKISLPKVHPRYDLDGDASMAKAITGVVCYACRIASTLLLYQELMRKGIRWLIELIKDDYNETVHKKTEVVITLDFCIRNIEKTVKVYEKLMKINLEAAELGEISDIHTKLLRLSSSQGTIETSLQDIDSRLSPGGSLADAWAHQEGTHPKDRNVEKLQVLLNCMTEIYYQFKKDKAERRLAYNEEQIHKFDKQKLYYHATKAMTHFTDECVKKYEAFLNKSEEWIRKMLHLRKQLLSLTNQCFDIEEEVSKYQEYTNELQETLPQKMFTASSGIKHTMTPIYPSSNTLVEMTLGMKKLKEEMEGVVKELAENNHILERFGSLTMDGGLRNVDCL
# [2] = target: T2, TGF-beta receptor type-1 (Homo sapiens) (UniProt P36897); settings: at 1 µM
# T2 sequence (whole entry): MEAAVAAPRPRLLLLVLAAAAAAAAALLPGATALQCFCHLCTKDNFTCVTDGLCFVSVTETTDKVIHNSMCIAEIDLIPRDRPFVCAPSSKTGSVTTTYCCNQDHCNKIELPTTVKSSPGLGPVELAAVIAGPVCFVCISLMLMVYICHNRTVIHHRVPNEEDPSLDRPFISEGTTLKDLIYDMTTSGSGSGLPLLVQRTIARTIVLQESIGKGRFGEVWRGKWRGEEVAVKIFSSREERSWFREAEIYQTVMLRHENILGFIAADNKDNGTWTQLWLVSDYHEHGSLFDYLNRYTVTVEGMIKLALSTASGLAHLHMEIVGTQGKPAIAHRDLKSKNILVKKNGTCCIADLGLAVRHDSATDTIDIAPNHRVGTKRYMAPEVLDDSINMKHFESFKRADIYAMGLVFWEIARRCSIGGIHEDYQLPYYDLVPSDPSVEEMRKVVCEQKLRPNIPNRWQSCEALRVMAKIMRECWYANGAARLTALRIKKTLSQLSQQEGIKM
# [3] = target: T2, TGF-beta receptor type-1 (Homo sapiens); settings: at 10 µM
# [4] = target: Insulin-like growth factor 1 receptor (Homo sapiens) (UniProt P08069); settings: at 1 µM
# Sequence of Insulin-like growth factor 1 receptor (Homo sapiens) (P08069 31-736 limits assumed): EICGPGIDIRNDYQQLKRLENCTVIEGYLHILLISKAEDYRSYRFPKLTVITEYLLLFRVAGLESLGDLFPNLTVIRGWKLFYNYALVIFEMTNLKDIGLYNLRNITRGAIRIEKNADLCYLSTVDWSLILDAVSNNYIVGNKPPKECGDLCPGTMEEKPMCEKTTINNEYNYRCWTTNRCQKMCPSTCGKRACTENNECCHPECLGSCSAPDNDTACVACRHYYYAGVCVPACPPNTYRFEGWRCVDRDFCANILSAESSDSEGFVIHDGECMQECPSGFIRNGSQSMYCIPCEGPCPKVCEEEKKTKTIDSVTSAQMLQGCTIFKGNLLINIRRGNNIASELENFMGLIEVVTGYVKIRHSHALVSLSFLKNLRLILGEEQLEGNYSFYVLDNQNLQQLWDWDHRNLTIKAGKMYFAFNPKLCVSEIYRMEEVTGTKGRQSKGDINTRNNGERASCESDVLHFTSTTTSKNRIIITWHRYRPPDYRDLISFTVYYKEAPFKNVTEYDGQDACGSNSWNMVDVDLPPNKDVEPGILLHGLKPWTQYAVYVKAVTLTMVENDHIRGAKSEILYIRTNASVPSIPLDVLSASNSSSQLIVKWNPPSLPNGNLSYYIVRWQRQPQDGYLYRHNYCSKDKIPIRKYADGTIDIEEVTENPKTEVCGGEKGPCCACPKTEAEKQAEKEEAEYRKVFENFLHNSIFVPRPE
# Sequence of Insulin-like growth factor 1 receptor (Homo sapiens) (P08069 741-1367 limits assumed): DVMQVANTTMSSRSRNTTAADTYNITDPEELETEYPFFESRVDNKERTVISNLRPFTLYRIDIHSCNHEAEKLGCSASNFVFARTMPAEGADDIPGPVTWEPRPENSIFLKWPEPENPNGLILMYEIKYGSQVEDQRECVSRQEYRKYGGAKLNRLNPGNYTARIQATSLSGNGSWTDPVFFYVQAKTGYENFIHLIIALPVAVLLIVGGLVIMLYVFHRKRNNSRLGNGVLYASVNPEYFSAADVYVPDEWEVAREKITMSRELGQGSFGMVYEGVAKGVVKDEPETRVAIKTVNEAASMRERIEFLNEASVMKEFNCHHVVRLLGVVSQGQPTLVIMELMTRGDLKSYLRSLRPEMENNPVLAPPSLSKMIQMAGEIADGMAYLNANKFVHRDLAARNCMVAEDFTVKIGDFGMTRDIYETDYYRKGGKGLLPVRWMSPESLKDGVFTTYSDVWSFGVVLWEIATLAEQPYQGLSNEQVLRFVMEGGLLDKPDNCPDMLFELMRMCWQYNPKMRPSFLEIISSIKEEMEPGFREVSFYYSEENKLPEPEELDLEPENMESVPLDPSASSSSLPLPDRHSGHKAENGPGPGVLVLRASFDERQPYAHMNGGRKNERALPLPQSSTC
# [5] = target: Insulin-like growth factor 1 receptor (Homo sapiens) (UniProt P08069); settings: at 10 µM
# [6] = target: T3, Inhibitor of nuclear factor kappa-B kinase subunit alpha (Homo sapiens) (UniProt O15111); settings: at 1 µM
# T3 sequence (whole entry): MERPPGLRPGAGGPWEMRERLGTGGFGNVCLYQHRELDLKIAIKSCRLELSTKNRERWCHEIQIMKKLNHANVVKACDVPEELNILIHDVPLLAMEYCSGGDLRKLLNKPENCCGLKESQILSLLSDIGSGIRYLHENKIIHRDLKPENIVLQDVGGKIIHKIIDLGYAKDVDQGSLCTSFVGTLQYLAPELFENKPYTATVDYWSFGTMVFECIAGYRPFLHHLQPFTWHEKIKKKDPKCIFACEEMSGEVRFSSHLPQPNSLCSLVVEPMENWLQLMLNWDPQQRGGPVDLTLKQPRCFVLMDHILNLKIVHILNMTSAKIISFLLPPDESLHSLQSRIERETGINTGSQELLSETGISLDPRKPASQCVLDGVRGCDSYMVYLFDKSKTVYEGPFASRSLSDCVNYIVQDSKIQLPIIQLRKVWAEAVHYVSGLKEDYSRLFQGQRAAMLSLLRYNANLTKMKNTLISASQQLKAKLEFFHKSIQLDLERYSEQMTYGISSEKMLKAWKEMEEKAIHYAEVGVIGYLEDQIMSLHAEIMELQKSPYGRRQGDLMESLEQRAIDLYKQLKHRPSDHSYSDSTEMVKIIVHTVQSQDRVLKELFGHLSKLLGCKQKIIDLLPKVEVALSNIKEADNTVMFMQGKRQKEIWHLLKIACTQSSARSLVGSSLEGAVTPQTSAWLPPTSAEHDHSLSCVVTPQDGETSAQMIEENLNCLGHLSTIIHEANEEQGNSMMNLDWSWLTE
# [7] = target: T3, Inhibitor of nuclear factor kappa-B kinase subunit alpha (Homo sapiens); settings: at 10 µM
# [8] = target: T4, Inhibitor of nuclear factor kappa-B kinase subunit beta (Homo sapiens) (UniProt O14920); settings: at 1 µM
# T4 sequence (whole entry): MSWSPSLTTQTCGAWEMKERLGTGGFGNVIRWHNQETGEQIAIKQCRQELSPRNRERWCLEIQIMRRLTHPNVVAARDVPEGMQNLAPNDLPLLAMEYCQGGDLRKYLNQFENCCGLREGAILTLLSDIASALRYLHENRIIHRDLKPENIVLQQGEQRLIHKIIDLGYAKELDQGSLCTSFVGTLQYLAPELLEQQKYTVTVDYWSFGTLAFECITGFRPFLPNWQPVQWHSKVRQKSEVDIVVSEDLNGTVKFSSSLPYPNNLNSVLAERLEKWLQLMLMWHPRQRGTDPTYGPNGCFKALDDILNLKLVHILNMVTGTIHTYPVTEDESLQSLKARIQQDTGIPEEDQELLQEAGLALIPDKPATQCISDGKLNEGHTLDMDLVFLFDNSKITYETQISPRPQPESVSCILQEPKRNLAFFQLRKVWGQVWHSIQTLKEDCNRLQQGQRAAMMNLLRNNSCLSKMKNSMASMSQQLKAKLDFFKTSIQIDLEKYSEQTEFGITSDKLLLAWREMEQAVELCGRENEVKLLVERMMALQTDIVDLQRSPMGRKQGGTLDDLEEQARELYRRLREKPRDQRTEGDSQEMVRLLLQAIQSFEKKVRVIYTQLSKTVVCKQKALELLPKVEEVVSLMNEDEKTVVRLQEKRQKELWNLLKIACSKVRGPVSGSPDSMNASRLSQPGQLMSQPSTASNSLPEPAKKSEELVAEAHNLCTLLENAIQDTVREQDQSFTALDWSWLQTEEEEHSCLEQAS
# [9] = target: T4, Inhibitor of nuclear factor kappa-B kinase subunit beta (Homo sapiens); settings: at 10 µM
# [10] = target: Insulin receptor (Homo sapiens) (UniProt P06213); settings: at 1 µM
# Sequence of Insulin receptor (Homo sapiens) (P06213 28-758 limits assumed): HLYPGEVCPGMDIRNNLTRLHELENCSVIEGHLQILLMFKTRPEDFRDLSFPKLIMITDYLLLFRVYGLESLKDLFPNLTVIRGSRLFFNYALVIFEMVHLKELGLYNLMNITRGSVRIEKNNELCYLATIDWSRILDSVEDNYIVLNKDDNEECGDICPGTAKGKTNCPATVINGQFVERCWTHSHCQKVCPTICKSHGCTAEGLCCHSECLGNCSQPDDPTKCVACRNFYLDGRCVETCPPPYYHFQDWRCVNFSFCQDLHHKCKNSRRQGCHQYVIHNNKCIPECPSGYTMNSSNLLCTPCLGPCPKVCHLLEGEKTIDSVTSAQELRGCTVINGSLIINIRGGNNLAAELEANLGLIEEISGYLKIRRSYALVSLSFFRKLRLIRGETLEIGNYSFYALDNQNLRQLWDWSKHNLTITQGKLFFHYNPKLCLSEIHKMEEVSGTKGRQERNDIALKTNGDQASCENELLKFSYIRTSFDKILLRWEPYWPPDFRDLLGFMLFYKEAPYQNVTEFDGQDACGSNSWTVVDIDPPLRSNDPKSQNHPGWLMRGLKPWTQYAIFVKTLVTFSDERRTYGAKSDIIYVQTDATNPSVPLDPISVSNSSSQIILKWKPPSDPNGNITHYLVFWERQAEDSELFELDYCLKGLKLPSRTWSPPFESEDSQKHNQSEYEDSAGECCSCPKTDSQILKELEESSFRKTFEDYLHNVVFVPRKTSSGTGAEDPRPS
# Sequence of Insulin receptor (Homo sapiens) (P06213 763-1382 limits assumed): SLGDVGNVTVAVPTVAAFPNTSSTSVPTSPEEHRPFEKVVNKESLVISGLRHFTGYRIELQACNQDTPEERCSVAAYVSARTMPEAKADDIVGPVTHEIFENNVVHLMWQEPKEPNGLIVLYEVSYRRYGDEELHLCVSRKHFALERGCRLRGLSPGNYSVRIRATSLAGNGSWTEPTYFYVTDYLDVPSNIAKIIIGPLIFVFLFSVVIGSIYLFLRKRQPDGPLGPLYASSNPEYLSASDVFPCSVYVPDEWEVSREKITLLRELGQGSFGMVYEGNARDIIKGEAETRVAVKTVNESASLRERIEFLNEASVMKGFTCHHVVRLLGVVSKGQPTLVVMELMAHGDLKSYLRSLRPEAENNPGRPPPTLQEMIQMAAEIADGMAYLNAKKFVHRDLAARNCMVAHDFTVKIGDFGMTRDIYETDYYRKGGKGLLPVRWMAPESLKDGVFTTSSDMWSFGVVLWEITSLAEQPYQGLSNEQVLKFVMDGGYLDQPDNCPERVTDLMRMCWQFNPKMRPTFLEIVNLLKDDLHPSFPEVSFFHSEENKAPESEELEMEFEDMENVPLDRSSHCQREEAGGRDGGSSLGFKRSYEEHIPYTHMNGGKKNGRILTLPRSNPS
structure (smiles),measurement,setting,value
CO[C@H]1C[C@@H]2CC[C@@H](C)[C@@](O)(O2)C(=O)C(=O)N2CCCC[C@H]2C(=O)O[C@H]([C@H](C)C[C@@H]2CC[C@@H](O)[C@H](OC)C2)CC(=O)[C@H](C)/C=C(\C)[C@@H](O)[C@@H](OC)C(=O)[C@H](C)C[C@H](C)/C=C/C=C/C=C/1C,residual activity,[1],55%
same,residual activity,[2],82%
same,residual activity,[3],78%
same,residual activity,[4],96%
same,residual activity,[5],74%
same,residual activity,[6],121%
same,residual activity,[7],148%
same,residual activity,[8],104%
same,residual activity,[9],124%
same,residual activity,[10],107%
